Active and inactive are the calls of the source.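 The calls were made as follows, unless noted: active = inhibition at or above 50% at 10 µM; inactive = inhibition below 50%.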
Experiments:
[1] = inhibitors of TNFa-induced NFkB p65 translocation, primary screen, imaging, HUVEC, MLSMR starter and 10KST1 sets (AID 438;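 active = inhibition above 20% together with a positive visual image hit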;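 also: compound added about 3h40 before a 20 min TNFalpha stimulation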;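 as to inhibition: signal is the nuclear over cytoplasmic p65 intensity ratio per well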); details: HUVEC TNFa-induced p65 nuclear translocation; cell count: measured here: nuclei count (cytotoxicity indicator), at 2.08 µM; inhibition: at 2 µM, stronger effect = higher value, 0% TNFa-plus-vehicle, 100% no-TNFa wells
[2] = inhibitors of mutant huntingtin aggregation, primary screen, imaging, exon1htt(103Q)mCFP cells, high-content imaging (AID 483;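 active = visual image review flags a hit and inhibition of aggregation exceeds 20%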;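 also: compound exposure lasted 3 days before fixation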;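 as to nuclei count: percent of the per-plate median nuclei count of sample wells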); details: exon1htt(103Q)mCFP cell line, aggregate imaging, at 2 µM; inhibition of aggregation: stronger effect = higher value; nuclei count: measured here: cell count, toxicity
[3] = inhibitors of E-selectin induction by TNFa, primary screen, imaging, HUVEC, immunofluorescence, MLSMR starter and 10KST1 sets (AID 487;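 active = visually confirmed hit in the image check and inhibition above 20%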;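 as to inhibition: signal is fraction of cell area covered by stained E-selectin grains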;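 as to nuclei count: 100% = median nuclei count of all wells on the same plate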); details: HUVEC TNFalpha-induced E-selectin immunofluorescence imaging, at 2 µM; inhibition: stronger effect = higher value; nuclei count: measured here: cell number, toxicity
[4] = target: Voltage-gated potassium channel subunit beta-2 (Rattus norvegicus) (UniProt P62483); experiment: KvBeta enzyme negative modulators, primary screen, biochemical, NADPH fluorescence (AID 622;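 active = fluorescence slope higher than the sample average by over 3 SD, cut at about -0.22 in these data, passing the limit was not always enough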;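 also: slope of raw intensity against log time taken from 70 to 1610 s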); details: recombinant KvBeta, 4-cyanobenzaldehyde reduction, at 10 µM, stronger effect = higher value
[5] = target: Voltage-gated potassium channel subunit beta-2 (Rattus norvegicus) (UniProt P62483); experiment: KvBeta positive modulators, primary screen, biochemical, NADPH fluorescence (AID 623;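 active = NADPH fluorescence slope more negative than the mean of all samples by about 3 SD, 99.7% confidence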;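 also: fluorescence intensity change per second fitted from 20 to 320 s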); details: Recombinant KvBeta, NADPH fluorescence decrease slope, 10 min; at 10 µM; stronger effect = lower value
[6] = target: Alpha-2C adrenergic receptor (Homo sapiens) (UniProt P18825); experiment: modulators of alpha2C/GIRK thallium flux, primary screen, cell-based, HEK293 alpha2C/GIRK1/2 (AID 624;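 active = fluorescence slope after compound addition differing from the mean of all screened samples at 99.7% confidence, in either direction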;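 also: slope of fluorescence ratio to pre-addition baseline per second over 15 to 24 s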); details: thallium flux BTC fluorescence, at 10 µM, actives lie on both sides
[7] = inhibitors of Sendai virus-induced IRF3 signaling, primary screen, TLR/RLR signaling modifier project, cell-based, Sendai virus stimulus, luciferase, 10K MLSCN set (AID 602276); details: HEK293 RL24 IRF3 luciferase reporter, at 10 µM, stronger effect = higher value;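 also: firefly luciferase from ISG56 promoter only with Renilla not read in this screen; 0% = Sendai virus plus DMSO and 100% = medium plus DMSO without virus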
[8] = inhibitors of poly I:C-induced TLR3 signaling, primary screen, cell-based, poly I:C stimulus, luciferase, 10K MLSCN set (AID 602277;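 active = inhibition of the reporter signal at or above 50%; inactive = inhibition below 50%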); details: HEK293-TLR3 RL24 IRF3 luciferase reporter, at 10 µM, stronger effect = higher value

Sequence of Voltage-gated potassium channel subunit beta-2 (Rattus norvegicus) (P62483 whole entry, looked up): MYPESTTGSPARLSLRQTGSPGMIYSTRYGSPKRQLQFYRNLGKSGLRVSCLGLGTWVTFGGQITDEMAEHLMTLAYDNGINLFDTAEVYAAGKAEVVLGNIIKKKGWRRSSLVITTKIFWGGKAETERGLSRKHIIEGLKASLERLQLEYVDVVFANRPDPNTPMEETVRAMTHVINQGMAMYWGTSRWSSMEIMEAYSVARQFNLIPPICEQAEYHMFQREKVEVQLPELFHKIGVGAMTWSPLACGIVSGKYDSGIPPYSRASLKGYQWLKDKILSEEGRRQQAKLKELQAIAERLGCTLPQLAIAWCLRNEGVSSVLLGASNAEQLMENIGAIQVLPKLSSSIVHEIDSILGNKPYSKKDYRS
Sequence of Alpha-2C adrenergic receptor (Homo sapiens) (P18825 whole entry, looked up): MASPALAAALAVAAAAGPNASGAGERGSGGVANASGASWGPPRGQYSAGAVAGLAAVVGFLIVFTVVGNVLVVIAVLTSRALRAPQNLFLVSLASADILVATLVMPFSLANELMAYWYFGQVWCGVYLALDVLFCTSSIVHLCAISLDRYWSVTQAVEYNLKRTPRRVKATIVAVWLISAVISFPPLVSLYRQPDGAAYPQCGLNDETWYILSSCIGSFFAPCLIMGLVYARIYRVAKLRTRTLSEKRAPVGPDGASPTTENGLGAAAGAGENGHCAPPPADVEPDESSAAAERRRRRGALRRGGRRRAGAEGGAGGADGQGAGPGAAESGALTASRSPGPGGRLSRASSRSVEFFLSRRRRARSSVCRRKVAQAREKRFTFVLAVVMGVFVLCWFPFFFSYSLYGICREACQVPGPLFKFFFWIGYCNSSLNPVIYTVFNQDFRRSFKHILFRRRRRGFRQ

Row | Compound | cell count [1] | inhibition [1] | inhibition of aggregation [2] | nuclei count [2] | inhibition [3] | nuclei count [3] | fluorescence slope [4] | NADPH fluorescence slope [5] | slope [6] | inhibition [7] | inhibition [8]
1 | CCn1nc(CC(=O)Nc2nnc(CC(=O)N3CCCCC3)s2)c2ccccc2c1=O | 385 | 0.2% (inactive) | 2.9% (inactive) | 104% | -289% (inactive) | 95.9% | -0.437 (inactive) | -2.5e-05 (inactive) | 0.00348 (inactive) | 8.15% (inactive) | 25.2% (inactive)
2 | Cn1c(=O)cc(OCC(=O)NCCCN2CCN(c3cccc(Cl)c3)CC2)c2ccccc21 | 583 | 8% (inactive) | -42.4% (inactive) | 98.2% | -83.7% (inactive) | 128% | -0.514 (inactive) | -1.4e-05 (inactive) | 0.00636 (inactive) | 25% (inactive) | 31.3% (inactive)
3 | COc1cccc(NC(=O)c2nc3nc(C)cc(C(F)F)n3n2)c1 | 641 | -2.9% (inactive) | 1.9% (inactive) | 68.8% | -34.9% (inactive) | 96.6% | -0.567 (inactive) | -5.2e-05 (inactive) | 0.00736 (inactive) | 3.8% (inactive) | 4.85% (inactive)
4 | CN(Cc1ccccc1)C(=O)c1ccccc1NC(=O)c1ccco1 | 349 | -9.3% (inactive) | -4.5% (inactive) | 86% | -102% (inactive) | 130% | -0.333 (inactive) | -6e-05 (inactive) | 0.00495 (inactive) | -13.9% (inactive) | 98.1% (active)
5 | O=C(Nc1nnc(COc2ccc(F)cc2)s1)c1cccs1 | 585 | 7.2% (inactive) | 3.9% (inactive) | 126% | -42.4% (inactive) | 104% | -0.52 (inactive) | -2.5e-05 (inactive) | 0.0053 (inactive) | 12.6% (inactive) | 6.8% (inactive)
6 | COc1ccccc1CNC(=O)C1CCCN(S(=O)(=O)c2cnc[nH]2)C1 (configuration not stated) | 443 | 49.5% (active) | 27.9% (inactive) | 87.1% | -59.5% (inactive) | 103% | -0.558 (inactive) | 7.1e-07 (inactive) | 0.00747 (inactive) | -5.95% (inactive) | 0.0501% (inactive)
7 | CCOC(=O)Cc1nnc2c(Nc3ccccc3F)nc3nonc3n12 | 631 | -9.1% (inactive) | -25.8% (inactive) | 119% | -38.4% (inactive) | 142% | -0.582 (inactive) | -7e-06 (inactive) | 0.00616 (inactive) | 7.74% (inactive) | -15.3% (inactive)
8 | CC(=O)c1ccc(NC2OC(C)C(O)C(O)C2O)cc1 (configuration not stated) | 329 | 4.3% (inactive) | -0.6% (inactive) | 93.8% | -90% (inactive) | 103% | -0.382 (inactive) | -8.6e-06 (inactive) | 0.00391 (inactive) | -11.5% (inactive) | -11.5% (inactive)
9 | CN(C1CCS(=O)(=O)C1)S(=O)C12CC3CC(CC(C3)C1)C2 (configuration not stated) | 150 | 23.1% (inactive) | -16% (inactive) | 98% | 1.8% (inactive) | 95.7% | -0.533 (inactive) | -3.6e-05 (inactive) | 0.00528 (inactive) | -4.43% (inactive) | 99.5% (active)
10 | O=c1[nH]c(N2CCCCC2)nc2c1CCCC2 | 581 | 0.9% (inactive) | 5.9% (inactive) | 107% | 9.4% (inactive) | 102% | -0.265 (inactive) | -2.4e-05 (inactive) | 0.00576 (inactive) | 17% (inactive) | 12.8% (inactive)
11 | CCCS(=O)(=O)N1CCN(Cc2ccc(OCc3ccccc3)c(OC)c2)CC1 | 247 | -5% (inactive) | 9.9% (inactive) | 79.6% | -25.9% (inactive) | 101% | -0.549 (inactive) | -4.2e-05 (inactive) | 0.0062 (inactive) | -20.2% (inactive) | -19.3% (inactive)
12 | COc1cccc(-c2nnn(CC(=O)O)n2)c1 | 472 | -5.1% (inactive) | -19.3% (inactive) | 90.3% | -118% (inactive) | 233% | -0.468 (inactive) | 2.6e-06 (inactive) | 0.00693 (inactive) | 6.2% (inactive) | 43.8% (inactive)
13 | CC(Oc1ccccc1)C(=O)NC1CC(C)(C)NC(C)(C)C1 (configuration not stated) | 386 | 0.2% (inactive) | 4.3% (inactive) | 89.9% | 13.8% (inactive) | 102% | -0.261 (inactive) | -3.5e-05 (inactive) | 0.00587 (inactive) | 17.4% (inactive) | 26.2% (inactive)
14 | CCN1C(=O)C(C(=O)Nc2ccc(OC)cc2)C2CC1(C)Oc1ccccc12 (configuration not stated) | 489 | 4.3% (inactive) | -2% (inactive) | 104% | -4.8% (inactive) | 102% | -0.305 (inactive) | -5.8e-05 (inactive) | 0.0052 (inactive) | -34.3% (inactive) | -51.5% (inactive)
15 | COc1ccccc1NC(=O)CSc1nnc(Cc2cccn2C)n1-c1ccc(F)cc1 | 508 | -7.5% (inactive) | 30.2% (inactive) | 86.3% | -51.1% (inactive) | 113% | -0.529 (inactive) | -2.1e-05 (inactive) | 0.00524 (inactive) | 11.3% (inactive) | 37.8% (inactive)
16 | Cc1ccc(NC(=O)C2CCCN(S(=O)(=O)c3cnc[nH]3)C2)cc1C (configuration not stated) | 626 | 1.6% (inactive) | 11.8% (inactive) | 106% | -102% (inactive) | 134% | -0.527 (inactive) | -2.9e-05 (inactive) | 0.00769 (inactive) | 20.9% (inactive) | 6.37% (inactive)
17 | CCN1C(=O)CC(C(=O)Nc2ccc(F)cc2)SC1=Nc1ccc2c(c1)OCO2 (configuration not stated) | 551 | -28.9% (inactive) | 1.1% (inactive) | 110% | 1.8% (inactive) | 124% | -0.504 (inactive) | -3.2e-05 (inactive) | 0.00494 (inactive) | 18.1% (inactive) | 21.5% (inactive)
18 | CCCNC(=O)NC1C(NC(=O)NCCC)N(C)C(=O)N1C (configuration not stated) | 551 | -0.3% (inactive) | -4.3% (inactive) | 98.1% | -60.1% (inactive) | 116% | -0.461 (inactive) | 2.5e-05 (inactive) | 0.00546 (inactive) | -0.304% (inactive) | 16.2% (inactive)
19 | c1ccn2c(SCc3cn4ccsc4n3)nnc2c1 | 586 | -7.3% (inactive) | 19.5% (inactive) | 90.6% | -20.5% (inactive) | 111% | -0.544 (inactive) | 2.4e-05 (inactive) | 0.00536 (inactive) | -1.63% (inactive) | -34.1% (inactive)
20 | COc1ccc(CN(CC(=O)NCc2ccco2)C(=O)CCC(=O)Nc2nccs2)cc1 | 438 | 3.6% (inactive) | -4.3% (inactive) | 102% | -24.4% (inactive) | 114% | -0.403 (inactive) | -3.8e-05 (inactive) | 0.00588 (inactive) | 11.3% (inactive) | 12.7% (inactive)
21 | O=C1c2ccccc2C(Nc2ccc3c(c2)OCCO3)N1Cc1ccc2c(c1)OCO2 (configuration not stated) | 597 | 3.4% (inactive) | -2.8% (inactive) | 102% | -14.2% (inactive) | 106% | -0.553 (inactive) | -5e-05 (inactive) | 0.00464 (inactive) | 3.99% (inactive) | 50.1% (active)
22 | Fc1ccc(C(c2nnnn2Cc2ccco2)N2CCN(C3CCCCC3)CC2)cc1 (configuration not stated) | 297 | -3.3% (inactive) | 11.4% (inactive) | 98% | -98.2% (inactive) | 130% | -0.552 (inactive) | 3.4e-05 (inactive) | 0.00429 (inactive) | -10.1% (inactive) | -16.4% (inactive)
23 | CC(C)CCNC(=O)C1CCN(C(=O)N(C)C)CC1 | 556 | 7% (inactive) | 13.3% (inactive) | 53.8% | -28.5% (inactive) | 104% | -0.359 (inactive) | -4.6e-05 (inactive) | 0.00555 (inactive) | 8.09% (inactive) | 19.5% (inactive)
24 | CCOCC(=O)Nc1nc2c(s1)C(=O)CC(C)(C)C2 | 921 | 0.6% (inactive) | -38% (inactive) | 144% | -70.4% (inactive) | 122% | -0.541 (inactive) | 2.2e-05 (inactive) | 0.00739 (inactive) | 12.5% (inactive) | 39% (inactive)
25 | Cn1cc(C(=O)c2ccc(F)cc2)cc1-c1nc2ccccc2n1C | 357 | -6.3% (inactive) | 23.1% (inactive) | 86.8% | 5.7% (inactive) | 83% | -0.59 (inactive) | -4.1e-05 (inactive) | 0.0041 (inactive) | 3.11% (inactive) | -17.9% (inactive)
26 | COc1cccc(C2C(C(N)=O)=C(C)Nc3nc(CCCO)nn32)c1OC (configuration not stated) | 480 | 5% (inactive) | 11.5% (inactive) | 102% | -24.5% (inactive) | 94.1% | -0.455 (inactive) | -2.8e-05 (inactive) | 0.00572 (inactive) | -11.2% (inactive) | 7.06% (inactive)
27 | Cc1cc(Oc2ccccc2)nc(-c2ccccc2)n1 | 763 | 4.4% (inactive) | -2.1% (inactive) | 99.1% | 62.8% (active) | 70.6% | -0.484 (inactive) | -8.7e-05 (inactive) | 0.00573 (inactive) | -19.4% (inactive) | -47.5% (inactive)

Source: PubChem BioAssay
